Experimental data: PubChem BioAssay
Inconclusive results are not listed. The source made the active and inactive calls.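 How the source made its calls, unless noted: active means growth inhibition above 25% in both replicates, a cutoff set 3 SD above the mean; inconclusive means above 25% in only one replicate; inactive means the rest.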

How the values were obtained:
[1] = Her2 expression decrease, cell viability multiplex – SKBR3 breast tumor cells, AlphaScreen, ATP viability, primary screen (AID 461;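 active means Her2 level under about 52% in both replicate screens, with viability over 70% of control, limit read from the data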;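 on Her2 level: lower value means less Her2 protein in the cells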;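 on viability: percent of carrier control wells set as 100% viability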); conditions: SKBR3 Her2 protein level, 18-24 h, measured here: SKBR3 viability, ATP luminescence, at 10 µM
[2] = target: Receptor tyrosine-protein kinase erbB-2 (Homo sapiens) (UniProt P04626); test: as above; conditions: 18-24 h, at 10 µM, stronger effect = lower value
Receptor tyrosine-protein kinase erbB-2 (Homo sapiens), sequence (P04626 whole entry, looked up): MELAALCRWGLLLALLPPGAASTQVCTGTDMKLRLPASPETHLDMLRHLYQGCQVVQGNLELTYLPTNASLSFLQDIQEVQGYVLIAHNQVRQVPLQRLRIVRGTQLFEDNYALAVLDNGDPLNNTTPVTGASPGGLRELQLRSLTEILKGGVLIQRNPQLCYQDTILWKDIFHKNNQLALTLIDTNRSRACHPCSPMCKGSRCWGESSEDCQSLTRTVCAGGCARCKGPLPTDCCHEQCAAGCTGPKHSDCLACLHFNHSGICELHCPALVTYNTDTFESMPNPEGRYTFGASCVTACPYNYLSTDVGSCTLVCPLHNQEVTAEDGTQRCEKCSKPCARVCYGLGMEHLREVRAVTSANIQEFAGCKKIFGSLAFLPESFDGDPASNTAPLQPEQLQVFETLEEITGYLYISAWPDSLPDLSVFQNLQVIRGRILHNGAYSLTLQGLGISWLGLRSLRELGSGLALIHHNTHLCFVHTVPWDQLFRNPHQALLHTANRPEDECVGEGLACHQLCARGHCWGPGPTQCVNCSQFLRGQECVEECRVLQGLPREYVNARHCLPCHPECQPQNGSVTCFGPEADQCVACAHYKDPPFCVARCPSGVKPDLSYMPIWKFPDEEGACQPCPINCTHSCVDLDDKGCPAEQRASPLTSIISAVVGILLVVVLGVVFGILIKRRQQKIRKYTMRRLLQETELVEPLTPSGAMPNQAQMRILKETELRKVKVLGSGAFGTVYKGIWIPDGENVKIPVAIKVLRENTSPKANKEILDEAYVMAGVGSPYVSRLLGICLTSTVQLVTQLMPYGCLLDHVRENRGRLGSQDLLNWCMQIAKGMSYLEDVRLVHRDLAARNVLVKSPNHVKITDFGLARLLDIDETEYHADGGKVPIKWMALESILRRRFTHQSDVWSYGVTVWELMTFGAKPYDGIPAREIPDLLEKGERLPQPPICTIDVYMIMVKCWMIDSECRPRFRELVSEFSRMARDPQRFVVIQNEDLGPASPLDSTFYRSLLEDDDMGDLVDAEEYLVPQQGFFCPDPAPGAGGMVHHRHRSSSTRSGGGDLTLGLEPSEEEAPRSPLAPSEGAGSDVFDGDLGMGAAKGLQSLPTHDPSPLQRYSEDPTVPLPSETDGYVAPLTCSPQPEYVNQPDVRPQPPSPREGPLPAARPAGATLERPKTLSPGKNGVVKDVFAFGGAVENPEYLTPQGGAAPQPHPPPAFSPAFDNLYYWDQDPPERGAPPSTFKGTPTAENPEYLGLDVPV

[3] = reduced viability of SK-BR-3 breast cancer cells – cell-based, 24 h, human, pilot screen (AID 572;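 active means viability at or below 10% of carrier control in both of two separate runs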;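 further: compound exposure lasted between 18 and 24 h rather than exactly 24 h; 100% = carrier-treated control wells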); conditions: SK-BR-3 viability, CellTiter-Glo luminescence, at 10 µM, stronger effect = lower value
[4] = HUVEC growth inhibition – cell-based, human, primary screen (AID 575;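 active means viability at or below 30% in both replicate assays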;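 further: 100% = median of untreated cell wells with 0.1% DMSO on each plate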); conditions: HUVEC proliferation, CellTiter-Glo luminescence, 72 h; at 10 µM; stronger effect = lower value
[5] = H69AR cell proliferation blockers – human, duplicate replicates, primary screen (AID 580;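 active means viability at or under a set limit in both replicates, limit being median viability minus 3 SD, cut at about 48% in these data, passing the limit was not always enough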;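 further: 100% = mean luminescence of untreated wells and 0% = no signal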); conditions: H69AR lung tumor cells viability, ATP luminescence, 72 h; at 10 µM; stronger effect = lower value
[6] = MRP1 drug-resistance reversers in H69AR cells – cell-based, doxorubicin co-treatment, pilot screen (AID 601;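 active means viability loss from added drug above about 55%, and viability with drug at most 40%, in both replicates, limit read from the data, passing the limit was not always enough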); conditions: CellTiter-Glo, 72 h, at 10 µM; for differential viability (reversal): stronger effect = higher value
[7] = yeast transport mutant growth inhibition pilot in 384-well plates, post-Golgi transport modulator project (AID 636; in the data active means inhibition above about 31%); conditions: absorbance 615 nm, about 18 h, stronger effect = higher value
[8] = growth suppression of yeast trafficking mutant, preliminary HTS, modulators of trafficking downstream of Golgi apparatus project, 1536-format plate, OD 615 nm (AID 637; in the data active means inhibition above about 30%); conditions: yeast transport mutant growth, absorbance 615 nm, 18 h; stronger effect = higher value
[9] = S. cerevisiae growth inhibition in permissive medium (OD615), pilot counter-assay for S. cerevisiae lifespan shortening project, permissive growth control (AID 705); conditions: OD615, 24 h, at 10 µM, stronger effect = higher value
[10] = S. cerevisiae growth inhibition in restrictive medium, OD615, pilot screen, restrictive growth control, yeast lifespan reduction project (AID 706;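 active means growth inhibition above a set limit, 3 SD over mean compound inhibition, in both replicates, cut at about 43% in these data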;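 further: modified DeaD lifespan yeast strain shifted to restrictive glucose medium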); conditions: OD615, 48 h, at 10 µM, stronger effect = higher value
[11] = doxorubicin toxicity protection in MRP-1 cells – H69AR cells, CellTiter-Glo, duplicate, MRP-1 activator project, pilot screen (AID 807;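 active means viability increase at or above a cutoff of the median across tested compounds plus 3 SD, cut at about 8.5% in these data, passing the limit was not always enough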;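 further: compound pretreatment 18-22 h then 72 h combined with doxorubicin; 0% = doxorubicin alone and 100% = vehicle without doxorubicin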); conditions: H69AR viability with doxorubicin, CellTiter-Glo luminescence; at 10 µM; stronger effect = higher value
[12] = viability of HCT116 without oncogenic beta-catenin – human colon tumor cells, pilot screen (AID 823;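 active means cell viability at or below a set limit in both duplicate runs, the limit being the all-compound median minus 4 SD, cut at about 23% in these data, passing the limit was not always enough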;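 further: 0% = wells killed by 20 µM Hyamine and 100% = untreated DMSO cell wells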); conditions: HCT116 beta-catenin knockout viability, CellTiter-Glo, 60 h; at 10 µM; stronger effect = lower value
[13] = viability of PTEN-null HCT116 cells – cell-based, HCT116 clonal line, CellTiter-Glo, pilot screen (AID 824;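 active means viability at or below 27.92% in each of two runs, the all-compound median minus 4 SD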;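 further: 0% = 20 µM Hyamine control and 100% = vehicle cell control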); conditions: HCT116 PTEN-deleted viability, 60 h, at 10 µM, stronger effect = lower value
[14] = RAM pathway blockade in budding yeast – dse1pr::URA3 reporter, 5-FOA selection, pilot screen (AID 869;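 active means inhibition over a set limit, the all-compound mean plus 3 SD, in both replicate runs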;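 further: 0% = DMSO wells with no growth and 100% = 10 µM 1-NA-PP1 with full growth; RAM network block rescues cells from 5-FOA so hits raise OD615 growth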); conditions: S. cerevisiae dse1pr::URA3 5-FOA growth, OD615, 2 d; at 10 µM; stronger effect = higher value; strain carries analog-sensitive mutant Cbk1 kinase
[15] = RAM signaling pathway blockade in yeast – S. cerevisiae, Pdr1DBD-CYC8 efflux-inhibited sensitized strain, primary screen (AID 1298;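 active means RAM network inhibition above 8.4% in each of two replicates, 3 SD over the compound average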;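 further: 0% = DMSO untreated cells without growth and 100% = 10 µM 1-NA-PP1 full growth; higher means more yeast growth rescued from 5-FOA killing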); conditions: S. cerevisiae cbk1-as DSE1-URA3 strain, 5-FOA growth OD615, 2 d; at 50 µM; stronger effect = higher value
[16] = H69AR cells + 2 uM doxorubicin, measured here: viability with 2 uM doxorubicin, stronger effect = lower value
[17] = H69AR cells, compound alone cytotoxicity

SMILES	viability [1] [%]	Her2 level [2]	viability [3]	viability [4]	viability [5]	differential viability (reversal) ([6]; H69AR cells + 2 uM doxorubicin)	viability [6, 16] [%]	viability [6, 17] [%]	inhibition [7]	inhibition [8]	growth inhibition [9]	growth inhibition [10]	viability increase [11]	viability [12]	viability [13]	inhibition [14]	RAM network inhibition [15]
O=c1oc2c3c4c(cc2cc1-c1nc2ccccc2[nH]1)CCCN4CCC3	79.5	65.5% (inactive)	79.5% (inactive)	71.7% (inactive)	83.3% (inactive)	2.58% (inactive)	80.7	83.3	-1.95% (inactive)	6% (inactive)	4.75% (inactive)	-0.465% (inactive)	-5.62% (inactive)	87.2% (inactive)	89.7% (inactive)	1.73% (inactive)	2.41% (inactive)
COc1ccc(S(=O)(=O)N2CCN(c3ccc(C)cc3C)CC2)cc1OC	94.5	93.5% (inactive)	94.5% (inactive)	73.8% (inactive)	97.2% (inactive)	-0.96% (inactive)	98.2	97.2	-5.87% (inactive)	2.5% (inactive)	0.1% (inactive)	4.36% (inactive)	-0.07% (inactive)	50.6% (inactive)	72.2% (inactive)	2.41% (inactive)	1.74% (inactive)
Cc1c(NC(=O)c2noc3c2CCc2ccccc2-3)c(=O)n(-c2ccccc2)n1C	95.5	97.5% (inactive)	95.5% (inactive)	102% (inactive)	99.7% (inactive)	-5.54% (inactive)	105	99.7	-5.73% (inactive)	-7.21% (inactive)	-3.5% (inactive)	6.45% (inactive)	-0.3% (inactive)	101% (inactive)	102% (inactive)	1.05% (inactive)	4.92% (inactive)
CC(C)(C)NC(=O)CC(CC(=O)O)c1ccccc1 (stereo not drawn)	112	117% (inactive)	112% (inactive)	110% (inactive)	88.5% (inactive)	-8.51% (inactive)	97	88.5	-4.27% (inactive)	7.67% (inactive)	-11.7% (inactive)	3.69% (inactive)	-0.99% (inactive)	106% (inactive)	101% (inactive)	2.61% (inactive)	-1.67% (inactive)
COc1ccc(S(=O)(=O)N2CCCC2C(=O)Nc2ccc(O)cc2)cc1 (stereo not drawn)	93.5	106% (inactive)	93.5% (inactive)	92.6% (inactive)	98.4% (inactive)	3.97% (inactive)	94.4	98.4	0.13% (inactive)	-4.92% (inactive)	-1.65% (inactive)	2.76% (inactive)	-0.78% (inactive)	108% (inactive)	108% (inactive)	1.98% (inactive)	4.8% (inactive)
CCCNC(=O)C1CC(=O)N(c2ccc(OCC(=O)Nc3cc(C)cc(C)c3)cc2)C1 (stereo not drawn)	112	122% (inactive)	112% (inactive)	80.5% (inactive)	95.6% (inactive)	4.41% (inactive)	91.2	95.6	-0.53% (inactive)	-4.33% (inactive)	-14.5% (inactive)	-25.6% (inactive)	-4.47% (inactive)	92% (inactive)	90.4% (inactive)	2.06% (inactive)	4.16% (inactive)
COc1ccccc1-n1c(=O)[nH]c2c(C(N)=O)nc(-c3cccnc3)nc21	82.5	88.5% (inactive)	82.5% (inactive)	73.7% (inactive)	69.9% (inactive)	-5.7% (inactive)	75.6	69.9	-3.2% (inactive)	-3.93% (inactive)	-7.79% (inactive)	-16.8% (inactive)	-7.14% (inactive)	72.9% (inactive)	67.7% (inactive)	2.47% (inactive)	4.37% (inactive)
O=C1c2ccccc2C(=O)N1C/C=C/CN1C(=O)c2ccccc2C1=O	85	91.5% (inactive)	85% (inactive)	86.5% (inactive)	82.8% (inactive)	-9.46% (inactive)	92.3	82.8	-3.46% (inactive)	-0.33% (inactive)	2.25% (inactive)	-1.58% (inactive)	-1.04% (inactive)	90.3% (inactive)	102% (inactive)	3.1% (inactive)	4.65% (inactive)
CCOc1ccc2nc(Nc3nc4c(c(=O)[nH]3)CCC4)nc(C)c2c1	99.5	99% (inactive)	99.5% (inactive)	98.4% (inactive)	103% (inactive)	5.67% (inactive)	97.7	103	-4% (inactive)	1.83% (inactive)	-9.17% (inactive)	9.05% (inactive)	0.54% (inactive)	93.8% (inactive)	96.4% (inactive)	1.01% (inactive)	3.45% (inactive)
